In PubChem BioAssay AID1159580 (chemical genetic matrix, 2015):
Several values for one entry are separate records, joined by “and”; a condition that tells them apart may be missing. Equal values may be shown once. Screen size: about 5,500 compounds; about 2,000 (36%) were called active. Inconclusive results (about 18%) are left out. No stated cut-off is given here; in the data, active means normalized growth mostly below about 0.91 (no sharp cut-off); inconclusive means no clear call, values can overlap the other calls; inactive means mostly above about 0.92. The list shows a part of the results.

Experiment: chemical genetic growth profiling, strain panel (AID 1159580);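 further: tested at 20 µM; growth read once vehicle control cultures reached saturation at 30 °C; 1 = growth at the plate median or of vehicle wells; lower values mean less growth of the strain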
Settings: S. cerevisiae deletion strains, growth OD

Measured: normalized growth

CC(C(=O)O)c1cccc(C(=O)c2ccccc2)c1 (stereo not drawn)
inactive: locus YAL013W, strain DEP1, active compounds read low 1.01 | locus YAL021C, strain ccr4, active compounds read low 0.995 | locus YAL026C, strain drs2, active compounds read low 0.981 | locus YAL030W, strain snc1, active compounds read low 0.997 | locus YAL040C, strain CLN3, active compounds read low 1 | locus YBL061C, strain skt5, active compounds read low 0.998 | locus YBR009C, strain hhf1, active compounds read low 0.979 | locus YBR021W, strain FUR4, active compounds read low 1.01 | locus YBR023C, strain chs3, active compounds read low 0.985 | locus YBR171W, strain sec66, active compounds read low 0.98 | locus YBR229C, strain ROT2, active compounds read low 1 | locus YBR231C, strain swc5, active compounds read low 1 | locus YBR279W, strain paf1, active compounds read low 0.972 | locus YCL011C, strain gbp2, active compounds read low 0.991 | locus YCL016C, strain dcc1, active compounds read low 0.969 | locus YCL029C, strain bik1, active compounds read low 0.962 | locus YCL061C, strain MRC1 (second series), active compounds read low 1.01 | locus YCL069W, strain vba3, active compounds read low 0.983 | locus YCR088W, strain abp1, active compounds read low 0.989 | locus YDL005C, strain med2, active compounds read low 0.98 | locus YDL035C, strain GPR1, active compounds read low 1 | locus YDL040C, strain nat1, active compounds read low 0.986 | locus YDL074C, strain BRE1, active compounds read low 1.06 | locus YDL101C, strain DUN1, active compounds read low 1 | locus YDL134C, strain PPH21, active compounds read low 0.994 | locus YDL185W, strain tfp1, active compounds read low 0.941 | locus YDL192W, strain arf1, active compounds read low 0.978 | locus YDR001C, strain nth1, active compounds read low 0.983 | locus YDR069C, strain doa4, active compounds read low 0.984 | locus YDR101C, strain arx1, active compounds read low 1.02 | locus YDR137W, strain rgp1, active compounds read low 0.953 | locus YDR159W, strain sac3, active compounds read low 0.928 | locus YDR162C, strain NBP2, active compounds read low 0.979 | locus YDR195W, strain ref2 1.02 | locus YDR297W, strain sur2, active compounds read low 0.982 | locus YDR318W, strain mcm21, active compounds read low 0.969 | locus YDR334W, strain swr1, active compounds read low 0.984 | locus YDR335W, strain msn5, active compounds read low 1.01 | locus YDR363W, strain ESC2, active compounds read low 0.998 | locus YDR388W, active compounds read low 0.989 | locus YDR392W, strain spt3, active compounds read low 0.871 | locus YDR502C, strain sam2, active compounds read low 1 | locus YEL003W, strain gim4, active compounds read low 1 | locus YEL037C, strain rad23, active compounds read low 0.987 | locus YEL061C, strain CIN8 (second series), active compounds read low 0.996 | locus YEL061C, strain CIN8, active compounds read low 1 | locus YER002W, strain NOP16, active compounds read low 0.992 | locus YER015W, strain faa2, active compounds read low 0.966 | locus YER016W, strain bim1, active compounds read low 0.974 | locus YER110C, active compounds read low 0.957 | locus YER111C, strain swi4, active compounds read low 0.979 | locus YER155C, strain BEM2 (second series), active compounds read low 0.986 | locus YER155C, strain BEM2, active compounds read low 0.994 | locus YER167W, strain BCK2, active compounds read low 1 | locus YFR010W, strain ubp6, active compounds read low 1 | locus YGL078C, strain dbp3, active compounds read low 0.99 | locus YGL086W, strain mad1, active compounds read low 1.01 | locus YGL167C, strain pmr1, active compounds read low 0.991 | locus YGL173C, strain kem1, active compounds read low 1.01 | locus YGL227W, strain vid30, active compounds read low 1 | locus YGL240W, strain doc1, active compounds read low 0.995 | locus YGL248W, strain PDE1, active compounds read low 1.02 | locus YGL253W, strain hxk2, active compounds read low 0.984 | locus YGR078C, strain PAC10, active compounds read low 1.02 | locus YGR135W, strain pre9, active compounds read low 0.958 | locus YGR229C, strain SMI1, active compounds read low 1.01 | locus YGR252W, strain gcn5, active compounds read low 1.03 | locus YHR013C, strain ard1, active compounds read low 0.964 | locus YHR027C, strain rpn1, active compounds read low 1.01 | locus YHR030C, strain SLT2, active compounds read low 0.982 and 1.04 | locus YHR079C, strain IRE1 (second series), active compounds read low 0.974 | locus YHR079C, strain IRE1, active compounds read low 1.04 | locus YHR094C, strain hxt1, active compounds read low 0.979 | locus YHR129C, strain ARP1, active compounds read low 0.987 | locus YHR142W, strain chs7, active compounds read low 0.966 | locus YHR200W, strain rpn10, active compounds read low 0.955 | locus YIL066C, strain RNR3, active compounds read low 1.02 | locus YIL073C, strain SPO22, active compounds read low 0.868 | locus YIL125W, strain kgd1, active compounds read low 0.984 | locus YIR030C, strain dcg1, active compounds read low 0.961 | locus YJL092W, strain hpr5, active compounds read low 0.997 | locus YJL095W, strain BCK1 (second series), active compounds read low 0.978 | locus YJL095W, strain BCK1, active compounds read low 1.05 and 1.01 | locus YJL115W, strain asf1, active compounds read low 0.98 | locus YJL129C, strain trk1, active compounds read low 0.942 | locus YJL134W, strain LCB3, active compounds read low 0.991 | locus YJL154C, strain vps35, active compounds read low 0.982 | locus YJL164C, strain tpk1, active compounds read low 0.985 | locus YJL166W, strain qcr8, active compounds read low 0.999 | locus YJL168C, strain set2, active compounds read low 0.978 | locus YJL187C, strain SWE1 (second series), active compounds read low 1.03 | locus YJR043C, strain POL32, active compounds read low 1.03 | locus YJR066W, strain TOR1, active compounds read low 0.965
